In all, about 52,000 compounds went through this assay and about 4,300 (8.3%) were called active. The sample as a whole holds a higher share of actives than the screen did. Values without a mark were called inactive. No stated cut-off is given here; in the data, active means survival mostly below about 52% (no sharp cut-off); inactive means mostly above about 56%.
These molecules were tested on DeltatarO mutant (assay: S. aureus survival, RN4220 and DeltatarO strains – OD600, teichoic acid synthesis inhibitors, primary screen (AID 463173)). Settings: S. aureus RN4220 wild type/DeltatarO growth, OD600, 18 h, hits give low values, screened at 18.75 µg/mL (by protocol).

Compound | survival
COc1ccc(Cn2ccc3nc(C)c(C(=O)Nc4ccc(OC)cc4OC)cc3c2=O)cc1 | 8% (active)
COc1ccc(-c2cc(=O)c3cc(OCC(=O)OC(C)C)ccc3o2)cc1 | 124%
O=C(CSc1nc2ncccc2o1)Nc1ccc(Cl)cc1F | 70%
COCCCNc1nc2c(c(=O)[nH]c(=O)n2C)n1CC(O)COc1ccc(Cl)cc1 (stereo not given) | 66%
CCc1ccccc1NC(=O)c1nn(-c2ccc(C)cc2)c(=O)c2c1c1ccccc1n2C | 140%
O=C(NCCc1nc2ccccc2n1Cc1ccc(Cl)cc1)c1ccccc1 | 72%
CN(C)CCN(Cc1ccccc1)S(=O)(=O)c1ccc2[nH]c(=O)ccc2c1 | 95%
Cc1cc(-c2ccc(C)c(S(=O)(=O)NCc3cccs3)c2)on1 | 72%
CCc1ccc(NC(=O)Cn2c(=O)c(-c3ccccc3NC(C)=O)nc3ccccc32)cc1 | 44% (active)
Cc1cccc(CN2C(=O)c3ccccc3Sc3ccc(C(=O)NCc4cccs4)cc32)c1 | 93%
Cc1nc2c(C(=O)NCCc3ccccc3)c[nH]n2c(=O)c1Cc1ccccc1F | -13% (active)
CNC(=O)c1cc2c(n(-c3ccc(C)cc3)c1=O)CC(C)(C)CC2=O | 93%
O=C(NCCc1nc2ccccc2n1Cc1ccccc1)c1ccco1 | 113%
Cc1ccc(C)c(N2C(=O)N(Cc3cccc(C(F)(F)F)c3)c3ccccc3S2(=O)=O)c1 | 88%
Cc1oc2ncn(CC(C)C)c(=O)c2c1C(=O)NCCCN1CCCCC1 | 101%
Cc1nc2ccc(NC(=O)C3CC3)cc2c(=O)n1Cc1ccc(F)cc1 | 74%
CCCOC(=O)c1ccc(Cn2nnc3sc4c(c3c2=O)CCC(C)C4)cc1 (stereo not given) | 79%
CC(=O)c1ccc(NC(=O)C2=CC(c3ccc4c(c3)OCO4)=NS(=O)(=O)N2C)cc1 | 103%
O=C(Nc1ccc(C(F)(F)F)cc1)c1cc(S(=O)(=O)NC2CCCCC2)ccc1F | 92%
Cc1ccc(Cn2ccnc2SCC(=O)Nc2ccc3c(c2)OCO3)cc1 | 92%
Cc1oc(-c2ccc(Cl)cc2)nc1CN1CCCC(C(=O)NCc2ccc(Cl)cc2)C1 (stereo not given) | 59%
COc1ccc(OC)c(CNC(=O)c2cnc(N(C)C)nc2)c1 | 71%
Oc1c(C(c2ccccc2Cl)N2CCOCC2)sc2nc(-c3ccco3)nn12 (stereo not given) | 0% (active)

Compound | survival
CCOc1ccc(CCNC(=O)c2cnc3c(-c4ccccc4)c(C)nn3c2C)cc1OCC | 20% (active)
COc1ccc(N2CC(NC(=O)c3ccc(OC(C)C)cc3)CC2=O)cc1 (stereo not given) | 0% (active)
O=C(Cn1cnc2onc(-c3ccc(F)cc3)c2c1=O)N1CCN(c2ccccc2F)CC1 | 76%
COc1ccc(NC(=O)c2cnn(-c3ccc(C)cc3)c2-n2cccc2)cc1Cl | 69%
CCOC(=O)c1c(NC(=O)c2cc(Cl)ccc2Cl)sc2c1CCCC2 | 72%
Cc1ccc(Cl)cc1N1CCN(C(=O)CCSCc2ccccc2F)CC1 | 89%
CCN(c1ccccc1C)S(=O)(=O)c1nnc(NC(=O)c2ccccc2C)s1 | 15% (active)
CCCCNC(=O)CN1CCN(c2ncc(NC(=O)c3ccc(Cl)cc3)cc2C(=O)O)CC1 | 94%
CCC(=O)N1CCc2cc(Br)cc(S(=O)(=O)CCC(=O)N(C)c3cccc(C)c3)c21 | 62%
O=C(CCOc1ccccc1)N(Cc1cccnc1)c1nc2c(F)cc(F)cc2s1 | 97%
Cc1nc(C)c(-c2ccc(SCC(=O)Nc3ccc(F)c(F)c3)nn2)s1 | 102%
CCc1ccc(OCc2nc(-c3ccc(-n4cccc4)cc3)no2)cc1 | 82%
Cc1cccc(NC(=O)NCCOCCn2c(=O)oc3ccccc32)c1C | 99%
COc1ccc(NC(=O)CSc2nc3ccccc3nc2N2CCOCC2)c(OC)c1 | 76%
Cc1cc(C)c(S(=O)(=O)n2cnc(C)c2)c(C)c1 | 95%
CCOC(=O)c1cc(-c2ccccc2)n(CC(=O)NCc2ccc(C)cc2)c1C | 37% (active)
CCCN1CCN(CCCNC(=O)c2ccc3c(c2)sc2nc(-c4ccc(OCC)cc4)cn23)CC1 | 28% (active)
CCN(CC)S(=O)(=O)c1nnc(NC(=O)COc2ccccc2)s1 | 100%
CCN(C(=O)CCS(=O)(=O)c1ccc2c(c1)CCN2C(C)=O)c1cccc(C(F)(F)F)c1 | 101%
Cc1ccc(C)c(NC(=O)CN(CCc2ccccc2)S(=O)(=O)c2ccccc2)c1 | 46% (active)
CCOC(=O)c1c(NC(=O)COc2cccc(C(F)(F)F)c2)sc2c1CCC(C)C2 (stereo not given) | 68%
Cc1ccc(/C=C/c2onc(C)c2S(=O)(=O)N2CCC(C(=O)NCc3ccc(OC(C)C)cc3)CC2)cc1 | 69%
Cc1cccc(Cn2nnc3c(=O)[nH]c(C4CCN(C(=O)c5ccccc5F)CC4)nc32)c1 | 46%

Compound | survival
Cc1cc(C)cc(-n2ccnc(NCCc3ccccc3)c2=O)c1 | 101%
Oc1ccc(CNc2ccccc2Cl)c2cccnc12 | 115%
CCC(=O)N1CCc2cc(Br)cc(S(=O)(=O)NCCc3ccc(OC)c(OC)c3)c21 | 52%
CCn1cc(C(=O)NC(C)c2ccccc2)c(=O)c2cc(S(=O)(=O)N3CCc4ccccc4C3)ccc21 (stereo not given) | 80%
COc1cc(Cl)c(NC(=O)CCS(=O)(=O)c2ccc3c(c2)NC(=O)CO3)c(OC)c1 | 90%
COc1cccc(NC(=O)C(=O)NCC(c2ccc3c(c2)OCO3)N2CCOCC2)c1 (stereo not given) | 49%
O=C(c1cc2cc3ccc(Cl)cc3nc2o1)N1CCN(c2cccc(Cl)c2)CC1 | 46% (active)
O=C(CSc1ncc(-c2ccccc2)[nH]1)Nc1ccccc1 | 64%
COc1ccc(NC(=O)Cn2c(=O)oc3cc(Cl)ccc32)c(OC)c1 | 91%
COCCCn1c(SCC(=O)Nc2ccccc2OC)nc2c(sc3ccccc32)c1=O | 77%
Cc1ccc(-c2cc(C(F)F)n3ncc(C(=O)NCC4CCCO4)c3n2)cc1 (stereo not given) | 87%
CCOC(=O)c1cc2sccc2n1CC(=O)NC1CCC(C)CC1 (stereo not given) | 95%
Cc1ccccc1C(=O)Nc1nnc(S(=O)(=O)N(C)Cc2ccccc2)s1 | 75%
O=C(Nc1ccc2c(c1)OCCO2)C1CCCN(S(=O)(=O)Cc2ccccc2)C1 (stereo not given) | 102%
Cc1ccc(C)c(NC(=O)CCc2nc3cccnc3n2Cc2cccs2)c1 | 73%
COc1cccc(-c2nnc(SCC(=O)N3CCc4ccccc43)o2)c1 | 70%
O=S(=O)(NCC(c1ccco1)N1CCOCC1)c1ccc(Cl)cc1 (stereo not given) | 86%
COc1ccc(OCC(=O)Nn2cnnc2)cc1 | 73%
COc1ccc(OCCn2c(C3CC(=O)N(c4ccc(F)cc4)C3)nc3ccccc32)cc1 (stereo not given) | 59% (active)
COC(=O)c1ccc(NC(=O)CN(C)S(=O)(=O)c2ccc3c(c2)CCCC(=O)N3)cc1 | 79%
CCc1ccccc1NC(=O)CSc1nccn1C | 89%
O=C(c1cc(-c2cccc(Cl)c2)on1)N1CCCCC1 | 46% (active)
COc1ccc(NC(=O)CN2C(=O)C(c3ccccc3)=NC23CCC(C)CC3)cc1Cl (stereo not given) | 73%

Compound | survival
COc1ccc(Nc2nc3ccc(C)cc3nc2-n2nc(C)cc2C)cc1Cl | 69%
Fc1ccc(Nc2nc3nonc3nc2Nc2cccc(C(F)(F)F)c2)cc1 | -2% (active)
Cc1ccccc1OCCSc1nc(C)c(Cc2ccccc2)c(=O)[nH]1 | 97%
Cc1ccc(CNC(=O)Cn2c3ncccc3c(=O)n2-c2ccccc2)cc1 | 81%
CCOc1ccc(C(=O)NCC(c2ccc3c(c2)OCO3)N2CCN(C)CC2)cc1 (stereo not given) | 78%
COc1ccc(CNC(=O)CSCc2nc(-c3ccccc3F)oc2C)cc1 | 67%
CCOC(=O)C(CC)N1CCN(Cc2ccc(F)cc2)C(=O)C1=O (stereo not given) | 85%
Cc1cc(N2CCC(C)CC2)nc2ccc(NC(=O)Cc3ccccc3Br)cc12 | 46% (active)
CCN(CC)c1ccc(NC(=O)c2cc(C)nc3c2c(C)nn3-c2cccc(F)c2)c(C)c1 | 100%
CC(C)CCNC(=O)Nc1ccc2c(c1)N(Cc1ccccc1)C(=O)c1ccccc1S2 | 79%
CCc1ccc(OCC(=O)N(Cc2ccc(C)o2)C2CCS(=O)(=O)C2)cc1 (stereo not given) | 110%
COc1ccc(S(=O)(=O)N2CCN(c3ccccc3F)CC2)cc1-c1noc(C)n1 | 59%
O=C(O)CSc1nc2c(c(C(F)(F)F)n1)CCc1ccccc1-2 | 96%
CCOc1ccc(CCNC(=O)c2ccc(CSCc3ccccc3C)o2)cc1OCC | 112%
CCN1CCN(c2cc(C)c3cc(NC(=O)c4ccccc4F)ccc3n2)CC1 | 43% (active)
CCOC(=O)c1ccccc1NC(=O)CSc1nc2ccncc2[nH]1 | 85%
Cc1ccc(C)c(NC(=O)CSc2nc3nccnc3c(=O)n2CCc2c[nH]c3ccccc23)c1 | 37% (active)
O=c1c2cc3c(cc2nc2sc(Nc4cccc([N+](=O)[O-])c4)nn12)OCO3 | 123%
CCn1nc(-c2ccccc2)c(-c2ccccc2)c(C(=O)Nc2ccccc2C(N)=O)c1=O | 77%
COc1ccc(N2CC(NC(=O)C3CC3)CC2=O)cc1OC (stereo not given) | 73%
Cc1ccc(CNC(=O)c2ccc3c(c2)N(Cc2cccc(C)c2)C(=O)CS3)cc1 | 46% (active)

— PubChem BioAssay AID463173 (ICCB-Longwood Screening Facility, Harvard Medical School, 2010)
